High-throughput results from PubChem BioAssay.
PHOSPHO1 block: PHOSPHO1 (human) inhibition | Q8TCT1 | recombinant PHOSPHO1, absorbance phosphatase assay | inhibition, % at 13.3 µM | 290,000 compounds, 1.1% hits | AID 1565; in the data active means inhibition above about 60%
APOBEC3A inh: blocks human APOBEC3A ssDNA deamination; P31941; recombinant A3A, FAM/TAMRA ssDNA deamination fluorescence; inhibition, % at 20 µM; 330,000 compounds, 0.41% hits;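 active means at least 40% inhibition at 20 µM here, with at most 30% in a related deaminase screen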;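 further: plate controls were A3A with DMSO for no effect and wells lacking A3A enzyme for full effect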
Target sequence (P31941 whole entry, looked up): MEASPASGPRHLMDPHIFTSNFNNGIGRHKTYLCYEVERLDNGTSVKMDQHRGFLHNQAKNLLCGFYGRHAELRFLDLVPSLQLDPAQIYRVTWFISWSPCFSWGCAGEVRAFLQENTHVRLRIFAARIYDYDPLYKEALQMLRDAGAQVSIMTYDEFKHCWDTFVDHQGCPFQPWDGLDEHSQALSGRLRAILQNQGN
PABP FP inh: PABP-poly(A) binding inhibition. PABP-poly(A) RNA binding, fluorescence polarization. calls only at 35 µM. 290,000 compounds, 1% hits. AID 2014;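 further: calls also rest on retests at 20 µM and on dose response follow-up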
eIF4H FP inh: inhibitors of RNA binding by human eIF4H. Q15056. eIF4H fluorescence polarization binding assay. inhibition, % at 35 µM. 290,000 compounds, 0.94% hits;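 further: calls also rest on retests at 20 µM and on dose response follow-up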
A3G deaminase: inhibitors of human APOBEC3G DNA deaminase. AID 493012. inhibition, % at 20 µM. 330,000 compounds, 0.28% hits. Q9HC16. recombinant A3G, ssDNA deamination FAM/TAMRA fluorescence;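 active means inhibition of at least 40% at 20 µM, with no more than 30% in the related APOBEC3A deaminase screen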;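 further: plate controls were DMSO wells with A3G for no effect and wells lacking A3G enzyme for full effect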
Target sequence (Q9HC16 whole entry, looked up): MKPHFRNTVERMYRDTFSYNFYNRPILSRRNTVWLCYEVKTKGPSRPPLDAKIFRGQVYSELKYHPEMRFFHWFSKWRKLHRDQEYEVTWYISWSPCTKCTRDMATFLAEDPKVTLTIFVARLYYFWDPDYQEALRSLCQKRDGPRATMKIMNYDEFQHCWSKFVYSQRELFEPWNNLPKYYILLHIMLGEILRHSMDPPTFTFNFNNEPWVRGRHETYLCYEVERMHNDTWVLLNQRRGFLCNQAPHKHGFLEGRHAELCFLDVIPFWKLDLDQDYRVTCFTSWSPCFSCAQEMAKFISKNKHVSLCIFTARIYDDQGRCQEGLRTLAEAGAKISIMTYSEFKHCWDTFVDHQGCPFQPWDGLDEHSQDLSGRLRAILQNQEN
MLLE-PAM2 inh: blocks PAM2 peptide binding to the PABP1 MLLE domain | P11940 | GST-MLLE / FITC-PAM2 fluorescence polarization | inhibition, % at 20 µM | 360,000 compounds, 0.36% hits; in the data active means inhibition above about 35%, passing the limit was not always enough;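 further: plate controls were DMSO wells with GST-MLLE for no effect and wells lacking GST-MLLE protein for full effect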
The depositor's hits bear a star; i = inactive; ? = inconclusive; · = no result given; + = active, no number; ! = not active in a repeat. In the library only some 2.6% were active in any assay of this set; here they are far more common. Unless noted, how the calls were made is not given here.

SMILES	PHOSPHO1 block	APOBEC3A inh	PABP FP inh	eIF4H FP inh	A3G deaminase	MLLE-PAM2 inh
Cc1ccc(C(=O)c2c(C)oc3c2C(=O)C(=O)c2ccccc2-3)cc1	-4	-2	i	-6	-9	7
CC(=O)N1CCN(c2nc(-c3ccco3)c3c(c2C#N)CC(C)(C)SC3)CC1	86*	12	?	?	5	3
CCCCc1ccc(NC(=O)CC(C)(C)C)cc1	6	-1	+	98*	-5	2
O=c1[nH]c2ccc(Cl)cc2c(-c2ccccc2)c1N1CCOCC1	70*	4	i	0	-8	-3
COc1ccc(S(N)(=O)=O)cc1C(=O)NCCCN1CCN(c2cccc(Cl)c2)CC1	66*	-3	i	-12	-5	-2
Cc1ccc(C2C3=C(CCCC3=O)Nc3[nH]c(=S)[nH]c(=O)c32)cc1 (stereo unspecified)	102*	0	i	-7	16	27
Cc1cccn2c(=O)c(/C=C(\C#N)S(=O)(=O)c3ccccc3)c(N3CCN(Cc4ccccc4)CC3)nc12	-188	-5	+	78*	-8	21
CCc1cccc(CC)c1NC(=O)COC(=O)c1ccccc1-c1nc2ccccc2s1	178*	-4	i	8	-5	-6
Cc1ccc(-c2nc3c(c(=O)[nH]c(=O)n3Cc3ccccc3)n2Cc2ccccc2)o1	-21	·	i	0	·	-13
Oc1ccc(CN2CCCCC2)c2cccnc12	15	-3	i	85*	-4	16
COc1cccc2sc(Nc3nc(-c4cc5ccccc5oc4=O)cs3)nc12	-53	·	i	18	·	-45
CC(=O)C(Sc1nccc(-c2cccs2)n1)C(C)=O	-9	-1	i	3	-5	36*
CCc1c(O)nc(SCC(=O)N2CCc3cc(OC)c(OC)cc3[C@@H]2C)[nH]c1=O	8	-2	i	0	3	43*
O=c1[nH][nH]c2c(N=Cc3ccccc3O)ccc(F)c12	46	·	?	?	·	49*
CCOC(=O)c1ccccc1NC(=O)c1ccc2nc[nH]c2c1	1	-6	i	10	-6	-7
C[C@@H]1CN([C@@H](C)CO)C(=O)CCCn2cc(nn2)CO[C@H]1CN(C)S(=O)(=O)c1cccc(C#N)c1	·	·	·	·	·	-1
COc1ccc(-c2nc3c4ccccc4ccn3c2Cc2ccccc2)cc1OC	·	·	·	·	·	-4
Cc1cc(C(=O)CSc2nnc(-c3ccco3)o2)c(C)n1CC1COc2ccccc2O1 (stereo unspecified)	91*	·	i	38	·	-36
CCCc1cc(-n2ccnc2)n2c(nc3ccccc32)c1C#N	-7	3	i	125*	-5	-48
O=C(N/N=C/c1c[nH]c2ccc(Br)cc12)c1ccn(Cc2ccc(Cl)cc2)n1	62*	-1	i	-1	-7	-5
O=C(NCCc1ccc(F)cc1)c1ccc2c(=O)n3c(nc2c1)CCC3	·	0	·	·	-4	-4
COc1ccccc1C(=O)Nn1c(C)nc2ccccc2c1=O	14	-3	i	-7	-8	22
NCCCC[C@@H](C(=O)N1CCNCC1)n1cc([C@@H](N)CC(N)=O)nn1	·	-1	·	·	-6	1
Cc1ccc(C(=O)N2CCCCC2C(=O)O)o1 (stereo unspecified)	22	-5	i	-8	-4	-8
COC(=O)C1=NN(c2ccc(C)cc2)C2(S1)SC(C(C)=O)=C(C)N2c1ccccc1 (stereo unspecified)	64*	2	i	-5	0	-4
SMILES	PHOSPHO1 block	APOBEC3A inh	PABP FP inh	eIF4H FP inh	A3G deaminase	MLLE-PAM2 inh
O=C(CSc1nc2ccccc2c(=O)n1CC1CCCO1)Nc1ccc(F)cc1 (stereo unspecified)	-24	-1	i	-2	-7	-4
COc1cc(/C=C2\C(=N)N3N=C(S(C)(=O)=O)SC3=NC2=O)ccc1OCCOc1ccccc1C	-28	·	+	88*	·	-3
CCC(=Nc1ccc(N)cc1)C1=C(O)C(C(=O)OC)C(C)(C)CC1=O (stereo unspecified)	-5	-7	+	103*	-6	17
O=C(Cn1nnc(-c2cccs2)n1)NCc1ccco1	64*	4	i	2	-3	-5
S=c1[nH]nc(-c2ccncc2)n1Cc1ccccc1	88*	-7	i	6	32	-24
O=[N+]([O-])c1cccc(C(=Nc2cccc(Cl)c2)NO)c1	-7	2	+	70*	3	3
CC(=O)c1c(C)[nH]c(C(=O)Nc2cccc(S(=O)(=O)N3CCCC3)c2)c1C	·	-4	·	·	-5	-10
NC(=O)c1ccc(NC(=O)COc2cccc3ccccc23)cc1	28	0	i	2	-3	-15
COc1ccc(NC(=O)C(=O)NCCC2CCCCN2S(=O)(=O)c2ccccc2)cc1 (stereo unspecified)	·	-1	·	·	-7	6
O=C(Cn1cnnn1)Nc1cccc(S(=O)(=O)N2CCCCC2)c1	13	-3	i	19*	-8	-3
O=C1N=C2SCCN2/C1=C\c1ccccc1Cl	19	-1	i	-8	6	39*
O=[N+]([O-])c1cc2c(cc1/C=N/n1c(-c3ccccn3)n[nH]c1=S)OCO2	74*	·	i	97	·	-12
Cc1cccnc1NC1(C(F)(F)F)N=C2SCCN2C1=O (stereo unspecified)	-10	11	i	-6	-9	7
O=C(Nc1cccs1)Nc1c(F)c(F)cc(F)c1F	12	-1	+	69*	0	12
CC1(C)CC(=O)C(N=Nc2cccc(F)c2C#N)=C(O)C1	51	0	i	-1	-4	5
N=c1c(S(=O)(=O)c2ccc(Br)cc2)cc2c(=O)n3ccccc3nc2n1Cc1ccco1	12	7	+	96*	10	-31
CC1=C(C)NC(=S)SC1	73*	-5	i	-4	0	26
O=C(Nc1c2c(nn1-c1ccccc1)CS(=O)(=O)C2)c1cc2ccccc2o1	22	0	i	-5	-11	-11
O=C(Nc1nnc(Cc2ccccc2F)s1)Nc1ccccc1F	34	-4	i	-1	-6	-11
COc1ccccc1NC(=O)C(C)OC(=O)C1CCC(C(C)(C)C)CC1 (stereo unspecified)	·	1	·	·	-2	4
CN(Cc1cnc2nc(N)nc(N)c2n1)c1ccc(C(=O)NC(CCC(=O)O)C(=O)O)cc1 (stereo unspecified)	·	·	·	·	·	67*
CN(CCc1ccccn1)C1CCCN(S(=O)(=O)c2ccc(F)c(Cl)c2)C1 (stereo unspecified)	47	-4	i	3	-8	-15
